Data from PubChem BioAssay (NCATS).
Results filed as inconclusive are left out. Activity calls are given as the source filed them. The call rests on the fitted dose curve; in most records, active means well fitted curve in the direction sought with a large enough effect; inconclusive means small, poorly fitted or top-dose-only effect, or another doubt; inactive means no such curve, though single readings can be large; an effect the other way counts as inactive or inconclusive.

Key:
[1] = Quantitative High-Throughput drug screen in 47 multiple myeloma cell lines against the NCATS MIPE library collection: KMS12BM_JCRB cell viability assay (AID 1918971); further: nearly all actives have a fitted effect of over 35% in size
Outline: (§1)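 Myeloma cell lines, 500 cells per well, exposed to MIPE 4.0 library compounds for 48 h at 37C, 5% CO2. Viability from ATP by CellTiter-Glo luminescence; normalised to DMSO (100%) and media-only (0%) wells.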

[2] = Quantitative High-Throughput drug screen in 47 multiple myeloma cell lines against the NCATS MIPE library collection: KMS26_JCRB cell viability assay (AID 1918975); further: nearly all actives have a fitted effect of over 45% in size
Outline: as §1

[3] = Quantitative High-Throughput drug screen in 47 multiple myeloma cell lines against the NCATS MIPE library collection: MOLP8_DSMZ cell viability assay (AID 1918977); further: nearly all actives have a fitted effect of over 45% in size
Outline: (§2)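 Myeloma cells (500/well) treated with MIPE 4.0 compounds for 48 h at 37 °C, 5% CO2. Viability read as ATP via CellTiter-Glo luminescence after 5 min at RT; DMSO-only wells = 100%, media-only = 0% viability.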

[4] = Quantitative High-Throughput drug screen in 47 multiple myeloma cell lines against the NCATS MIPE library collection: NCIH929_DSMZ cell viability assay (AID 1918978); further: nearly all actives have a fitted effect of over 35% in size
Outline: as §2

[5] = Quantitative High-Throughput drug screen in 47 multiple myeloma cell lines against the NCATS MIPE library collection: KMS12PE_JCRB cell viability assay (AID 1918972); further: nearly all actives have a fitted effect of over 30% in size
Outline: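 Myeloma cells (500 per well) were exposed to MIPE 4.0 compounds by pin transfer and incubated 48 hours at 37C, 5% CO2. Viability was read as ATP by CellTiter-Glo luminescence, normalised to DMSO (100%) and media-only (0%) wells.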

[6] = Quantitative High-Throughput drug screen in 47 multiple myeloma cell lines against the NCATS MIPE library collection: KMS20_JCRB cell viability assay (AID 1918973); further: nearly all actives have a fitted effect of over 45% in size
Outline: (§3)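 We plated 500 myeloma cells per well, pinned in MIPE 4.0 compounds, and incubated for 48 hours at 37C. ATP was then quantified with CellTiter-Glo, with DMSO and media-only wells defining 100% and 0%.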

[7] = Quantitative High-Throughput drug screen in 47 multiple myeloma cell lines against the NCATS MIPE library collection: KMS21BM_JCRB cell viability assay (AID 1918974); conditions: ATP luminescence, 48 h; viability: at 45.8 µM (top of the series)
Outline: as §3

[8] = Quantitative High-Throughput drug screen in 47 multiple myeloma cell lines against the NCATS MIPE library collection: MMM1_PLB cell viability assay (AID 1918976); further: nearly all actives have a fitted effect of over 35% in size
Outline: as §2

[9] = Quantitative High-Throughput drug screen in 47 multiple myeloma cell lines against the NCATS MIPE library collection: MM1S_ATCC cell viability assay (AID 1918980); further: nearly all actives have a fitted effect of over 45% in size
Outline: as §2

[10] = Quantitative High-Throughput drug screen in 47 multiple myeloma cell lines against the NCATS MIPE library collection: OCIMY1_PLB cell viability assay (AID 1918979); further: nearly all actives have a fitted effect of over 35% in size
Outline: as §2

Measured: Potency
Potency means the concentration at half of the fitted maximal effect.

C[C@@H](O)[C@H]1C(=O)N2C(C(=O)OCOC(=O)C(C)(C)C)=C(SC3CN(C4=NCCS4)C3)[C@H](C)[C@H]12
inactive: [1] | [2] | [3] | [4]

Cc1nc(NC(=O)N2CCC[C@@H]2C(N)=O)sc1-c1csc(C(C)(C)C)n1
active: [5] 4.69 µM | [6] 2.64 µM | [7] 1.05 µM | [2] 1.18 µM | [8] 0.935 µM | [3] 0.166 µM | [4] 0.833 µM | [9] 6.62 µM

CC(C)N(CCCNC(=O)Nc1ccc(C(C)(C)C)cc1)C[C@H]1O[C@@H](n2cc(Br)c3c(N)ncnc32)[C@H](O)[C@H]1O
active: [6] 5.26 µM | [2] 26.4 µM | [8] 18.7 µM | [3] 18.7 µM | [4] 23.5 µM | [9] 23.5 µM
inactive: [5]

O=C1Nc2ccc(I)cc2C1=Cc1cc(Br)c(O)c(Br)c1
inactive: [10]
active: [1] 16.6 µM | [2] 16.6 µM

Cc1ccccc1C(C(=O)NC1CCCCC1)N(C(=O)CNc1ccc(C#N)cc1)c1cccc(F)c1 (stereo not drawn)
inactive: [4] | [10] | [9]
active: [1] 2.96 µM

CN1CCN(c2ncc(-c3cc(Cl)cc(Cl)c3Cl)c(N)n2)CC1
active: [4] 23.5 µM | [9] 11.8 µM
inactive: [1] | [2] | [3] | [10]

CO[C@H]1O[C@@H]2O[C@@]3(C)CC[C@@H]4[C@@H](C)CC[C@@H]([C@H]1C)[C@@]24OO3
active: [1] 3.32 µM | [8] 3.72 µM | [4] 0.833 µM
inactive: [2] | [10] | [9]

COC(=O)[C@H](c1ccccc1Cl)N1CCc2sccc2C1
inactive: [1] | [2] | [3] | [10]

CN(C)c1ccc(-c2nc3ncc(Cl)c(N4CCN(CC(=O)Nc5nccs5)CC4)c3[nH]2)cc1
inactive: [4]
active: [1] 4.18 µM | [2] 5.9 µM | [8] 9.35 µM

CC1=C[C@@H]2[C@@H]([C@@H](O)C[C@@]3(C)[C@H]2C[C@@H](C)[C@]3(O)C(=O)CO)[C@@]2(C)Cc3cnn(-c4ccccc4)c3C=C12
active: [1] 18.7 µM | [8] 20.9 µM | [10] 23.5 µM | [9] 0.0083 µM

C#C[C@]1(O)CC[C@H]2[C@H]3CCc4cc(OC)ccc4[C@H]3CC[C@@]21C
active: [1] 18.7 µM | [2] 2.64 µM | [8] 18.7 µM | [9] 20.9 µM
inactive: [3] | [10]

COc1cccc(OC)c1-c1cc(C(=O)NC2(C(=O)O)C3CC4CC(C3)CC2C4)nn1-c1ccnc2cc(Cl)ccc12 (stereo not drawn)
inactive: [5] | [6] | [2] | [3] | [4]
active: [8] 14.8 µM | [9] 16.6 µM

COc1cc(Cl)cn2c(-c3cccc(NC4CNC4)n3)cnc12
active: [1] 20.9 µM | [8] 20.9 µM

O=C1C(c2c(O)[nH]c3ccccc23)=Nc2ccccc21
active: [1] 5.9 µM | [2] 2.96 µM | [8] 2.09 µM | [9] 0.118 µM
inactive: [10]

C[C@H]1O[C@@H](n2cc(F)c(=O)[nH]c2=O)[C@H](O)[C@H]1O
active: [1] 16.6 µM
inactive: [4] | [10]

O=c1[nH]c(=O)n([C@H]2C[C@@H](O)[C@@H](CO)O2)cc1C(F)(F)F
active: [1] 8.33 µM | [8] 3.32 µM | [4] 10.5 µM

C[C@@H]1[C@H](O)[C@@H](C)C=CC=CC=CC=CC=CC=CC=C[C@H](O[C@@H]2O[C@H](C)[C@H](O)[C@H](N)[C@@H]2O)C[C@@H]2O[C@](O)(C[C@@H](O)C[C@@H](O)[C@H](O)CC[C@@H](O)C[C@@H](O)CC(=O)O[C@H]1C)C[C@H](O)[C@@H]2C(=O)O
inactive: [4]
active: [1] 2.09 µM | [9] 0.833 µM

CCC(=O)N1CCN(c2ccc(-n3c(=O)ccc4cnc5ccc(-c6cnc7ccccc7c6)cc5c43)cc2C(F)(F)F)CC1
active: [1] 0.0047 µM | [2] 0.0743 µM | [3] 0.0332 µM | [9] 0.0662 µM

FC(F)(F)c1ccc(C=Cc2nc(COc3ccc(CCCCn4ccnn4)cc3)co2)cc1
active: [1] 0.0526 µM | [2] 0.0019 µM | [4] 0.0235 µM

Nc1ccc(-c2ccc3ncc4ccc(=O)n(-c5cccc(C(F)(F)F)c5)c4c3c2)cn1
active: [1] 0.0105 µM | [2] 0.0296 µM | [8] 0.0066 µM | [3] 0.0059 µM | [9] 0.0105 µM

Cc1ccc(NC(=O)c2cccc(N(C)C)c2)cc1NC(=O)c1ccc(O)cc1
inactive: [10]
active: [1] 7.43 µM | [4] 0.118 µM | [9] 0.418 µM

CN1CCN2c3ncccc3Cc3ccccc3C2C1 (stereo not drawn)
inactive: [5] | [6] | [2] | [4] | [10]

COc1ccc(Cn2ccc3ccc(C(=O)NO)cc32)cc1
active: [5] 16.6 µM | [7] 5.9 µM | [4] 18.7 µM

CCC(c1ccc(O)cc1)C(CC)c1ccc(O)cc1 (stereo not drawn)
inactive: [5] | [3] | [4] | [10]
active: [2] 3.72 µM

COc1cc(N2CCN(C)CC2)ccc1Nc1nc(N)c(C(=O)c2c(Cl)cccc2Cl)s1
inactive: [4]
active: [5] 23.5 µM | [2] 4.18 µM | [8] 8.33 µM

NS(=O)(=O)c1cc(Cl)c(Cl)c(S(N)(=O)=O)c1
inactive: [5] | [2] | [3] | [4] | [10] | [9]
active: [8] 18.7 µM

N#CC(c1ccnc(NCCc2cccnc2)n1)c1nc2ccccc2s1 (stereo not drawn)
inactive: [3] | [10]
active: [5] 4.18 µM | [6] 14.8 µM | [8] 20.9 µM | [4] 7.43 µM

CCCCC(F)(F)[C@@]1(O)CC[C@H]2[C@H](CC(=O)[C@@H]2CCCCCCC(=O)O)O1
inactive: [5] | [2] | [4] | [10]

O=C(Nc1cccc(C(F)(F)F)c1)Nc1cc(S(=O)(=O)NC2CC2)ccc1-c1ccsc1
inactive: [5] | [10]
active: [2] 16.6 µM | [8] 18.7 µM | [3] 4.18 µM | [4] 23.5 µM | [9] 20.9 µM

COc1ccc(CCC(=O)Nc2nc3ccc(Cl)cc3s2)cc1OC
active: [8] 3.72 µM | [4] 18.7 µM | [9] 13.2 µM
inactive: [5] | [2] | [3]

CC1=C(C(=O)Nc2cc3cn[nH]c3cc2F)C(c2ccc(C(F)(F)F)cc2)CC(=O)N1 (stereo not drawn)
inactive: [5] | [6] | [2] | [3] | [4]

O=C(c1ccc(C(=O)N2CCC(N3CCCC3)CC2)c(Nc2ccccc2)c1)N1CCC(N2CCCC2)CC1
inactive: [5] | [6] | [3] | [4] | [10]

Cc1ccc2c(=O)c3cccc(CC(=O)O)c3oc2c1C
inactive: [5] | [8]
active: [2] 20.9 µM | [9] 14.8 µM

Cc1ccc(C2=Nc3ccc(Cl)cc3OC2)cc1
inactive: [2] | [4] | [10]
active: [5] 4.18 µM | [8] 18.7 µM

O=C1NC(=O)C(c2cnc3ccccn23)=C1c1cn2c3c(cccc13)CN(C(=O)N1CCOCC1)CC2
active: [5] 0.001 µM | [6] 3.72 µM | [2] 0.0235 µM
inactive: [10]

COc1ccc(-c2cc(=O)c3c(O)cc(O[C@@H]4O[C@H](CO[C@@H]5O[C@@H](C)[C@H](O)[C@@H](O)[C@@H]5O)[C@@H](O)[C@H](O)[C@@H]4O)cc3o2)cc1O
active: [2] 20.9 µM | [4] 9.35 µM | [9] 18.7 µM
inactive: [5] | [3] | [10]

c1cc(OCCN2CCCCC2)cc(-c2n[nH]c3ccc(-c4ncn[nH]4)cc23)c1
active: [5] 23.5 µM | [6] 18.7 µM | [4] 8.33 µM | [9] 23.5 µM

CC(=O)N1CCN(c2ccc(OCc3nn(C)c(C)c3-c3cccc4c(CCCOc5cc(C)c(Cl)c(C)c5)c(C(=O)O)n(Cc5cccnc5)c34)cc2)CC1
inactive: [10]
active: [5] 18.7 µM | [6] 2.96 µM | [2] 18.7 µM | [3] 20.9 µM | [4] 2.96 µM | [9] 14.8 µM

C=CCc1cccc(C=NNC(=O)CN2CCN(Cc3ccccc3)CC2)c1O
active: [5] 4.18 µM | [6] 20.9 µM | [8] 16.6 µM | [3] 6.62 µM | [4] 26.4 µM | [10] 8.33 µM
